This note sets out measurements from PubChem BioAssay (NCI).

Values joined by “and” are separate entries in the source; they are usually repeats but may differ in a detail not shown here. Equal entries are not always repeated. Compounds without any hit were thinned out: in the full panel of roughly 83,000, 20% have a hit.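 Treatment: one concentration, 48 hours, 96-well format. Scoring: percent growth, with anything below 10 considered active.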 A number with no mark means an inactive call. Active and inactive are the calls of the source.

Some test systems named below: NCI-H23 lung; NCI-H226 lung; NCI-H322M lung; HOP-62 NSCLC; NCI-H460 lung; HOP-92 NSCLC; NCI-H522 lung; A549/ATCC NSCLC; 786-0 renal; COLO 205 colon; DU-145 prostate; K-562 leukemia; MALME-3M melanoma; MDA-MB-231 breast; RXF 393 renal; SF-268 CNS; SF-295 CNS; SF-539 CNS; UACC-257 melanoma; M14 melanoma.
What all share (test): NCI-60 one-dose screen, 48 h (100 = growth as untreated, 0 = no growth, -100 = all killed)
Common to all, as to conditions: 10 µM unless noted

As for `Nc1ccc(O)c(C(=O)O)c1`, the growth in the experiment with NCI-H23 lung was 92.7% and 105% and 94.2%; in the experiment with NCI-H226 lung it was 95.4% and 92.4% and 116%; with NCI-H322M lung, 131% and 106% and 99.2%; in the experiment with HOP-62 NSCLC, 92.5% and 103% and 90.9%; with NCI-H460 lung it was 103% and 101% and 116%; with HOP-92 NSCLC, 104% and 105%. For the same compound, the growth is 102% and 101% in the experiment on NCI-H522 lung; 105% and 97% in the experiment with A549/ATCC NSCLC; 98.9% and 101% and 94.7% in the experiment with 786-0 renal; 107% and 134% with COLO 205 colon; 105% and 128% with DU-145 prostate; 92.9% and 74.2% in the experiment with K-562 leukemia. Moreover, the growth in the experiment with MALME-3M melanoma is 109% and 116%; in the experiment on MDA-MB-231 breast, 84.3% and 91.9% and 109%; in the experiment on RXF 393 renal, 92.4% and 115% and 127%; in the experiment with SF-268 CNS it was 89.5% and 104% and 110%; in the experiment on SF-295 CNS, 109% and 107% and 113%; in the experiment with SF-539 CNS, 102% and 103% and 114%. Moreover, the growth in the experiment with UACC-257 melanoma is 109% and 110%; in the experiment with M14 melanoma it was 93.8% and 104% and 95.1%.

As for `CCOC(=O)C1=C(C)NC(C)=C(C(=O)OCC)C1`, the growth is 103% and 92.2% with NCI-H23 lung; 96.7% and 96.4% with NCI-H226 lung; 108% and 102% in the experiment with NCI-H322M lung; 117% and 91.3% in the experiment with HOP-62 NSCLC; 107% and 98.2% in the experiment on NCI-H460 lung; 79.2% and 89.5% in the experiment with HOP-92 NSCLC. Further, the growth with NCI-H522 lung is 104% and 106%; with A549/ATCC NSCLC, 104% and 99%; in the experiment with 786-0 renal, 117% and 87.5%; with COLO 205 colon, 126% and 96.4%; in the experiment with DU-145 prostate, 109% and 110%; in the experiment on K-562 leukemia, 127% and 110%. Moreover, the growth in the experiment on MALME-3M melanoma is 110% and 99.7%; in the experiment with MDA-MB-231 breast, 93.5% and 117%; in the experiment with RXF 393 renal, 103%; in the experiment with SF-268 CNS it was 104% and 111%; with SF-295 CNS, 82.6% and 95.7%; in the experiment on SF-539 CNS it was 90.8% and 95.6%. For the same compound, the growth is 105% and 102% in the experiment on UACC-257 melanoma; 162% and 98% in the experiment on M14 melanoma.

With `O=P(O)(O)OC1C(OP(=O)(O)O)C(OP(=O)(O)O)C(OP(=O)(O)O)C(OP(=O)(O)O)C1OP(=O)(O)O.[Cu+2]` (stereo not given), the growth in the experiment on NCI-H23 lung was 93.3%; with NCI-H226 lung it was 98.8%; in the experiment on NCI-H322M lung it was 106%; in the experiment with HOP-62 NSCLC it was 114%; with NCI-H460 lung, 84.2%; with HOP-92 NSCLC, 106%. In addition, the growth in the experiment on NCI-H522 lung is 101%; in the experiment on A549/ATCC NSCLC, 64.1%; in the experiment on 786-0 renal, 114%; in the experiment on COLO 205 colon it was 111%; in the experiment with DU-145 prostate, 104%; with K-562 leukemia it was 94.7%. The growth with MALME-3M melanoma is 93.4%; in the experiment with MDA-MB-231 breast, 80.7%; in the experiment on RXF 393 renal it was 125%; with SF-268 CNS, 125%; in the experiment on SF-295 CNS it was 91%; in the experiment with SF-539 CNS, 72%. Moreover, the growth is 80.2% in the experiment on UACC-257 melanoma and 102% with M14 melanoma.

Turning to `CN1C2C=CC(=O)C1C1C(=O)N(c3ccccc3)C(=O)C12` (stereo not given), the growth with NCI-H23 lung was 96.7%; in the experiment with NCI-H226 lung it was 105%; with NCI-H322M lung, 98.4%; with HOP-62 NSCLC, 91.2%; in the experiment with NCI-H460 lung, 80.6%; in the experiment on HOP-92 NSCLC, 32.3%. The growth is -8.8% (active) with NCI-H522 lung; 106% in the experiment with A549/ATCC NSCLC; 93.5% in the experiment on 786-0 renal; 99.9% with COLO 205 colon; 37.3% in the experiment with DU-145 prostate; 40.8% with K-562 leukemia. Moreover, the growth was 82.5% with MALME-3M melanoma; 93.9% with MDA-MB-231 breast; 59.1% in the experiment on RXF 393 renal; 74.1% in the experiment with SF-268 CNS; 99% with SF-295 CNS; 66.5% with SF-539 CNS. Also, the growth was 81.8% with UACC-257 melanoma and 105% in the experiment on M14 melanoma.

On to `Cc1ccc(S(=O)(=O)n2ccnc2)cc1`, for which the growth is 102% in the experiment on NCI-H23 lung; 93.5% in the experiment on NCI-H226 lung; 118% with NCI-H322M lung; 106% in the experiment with HOP-62 NSCLC; 104% with NCI-H460 lung; 97% with HOP-92 NSCLC. Also, the growth in the experiment on NCI-H522 lung was 95.8%; with A549/ATCC NSCLC, 89.1%; in the experiment on 786-0 renal, 138%; with COLO 205 colon it was 120%; in the experiment on DU-145 prostate, 120%; in the experiment with K-562 leukemia it was 123%. Moreover, the growth was 107% in the experiment with MALME-3M melanoma; 98.9% with MDA-MB-231 breast; 96.2% with RXF 393 renal; 104% in the experiment on SF-268 CNS; 102% with SF-295 CNS; 96.7% in the experiment with SF-539 CNS. The growth with UACC-257 melanoma was 91.5%; in the experiment with M14 melanoma, 104%.

Regarding `COC(=O)c1ccccc1Cl`, the growth in the experiment with NCI-H23 lung was 103%; with NCI-H226 lung, 101%; with NCI-H322M lung, 97.4%; in the experiment on HOP-62 NSCLC, 98.3%; in the experiment with NCI-H460 lung, 106%; with HOP-92 NSCLC it was 85.3%. Besides, the growth was 102% in the experiment with NCI-H522 lung; 99.4% in the experiment on A549/ATCC NSCLC; 102% in the experiment with 786-0 renal; 102% in the experiment on COLO 205 colon; 106% in the experiment with DU-145 prostate; 8.26% (active) in the experiment on K-562 leukemia. Also, the growth is 95% in the experiment on MALME-3M melanoma; 111% in the experiment on MDA-MB-231 breast; 121% with RXF 393 renal; 98.9% in the experiment with SF-268 CNS; 92.1% in the experiment on SF-295 CNS; 93.5% with SF-539 CNS. The growth with UACC-257 melanoma and in the experiment on M14 melanoma was 102% in each case.
